Calls of active or inactive are those of the source. Rule for the calls: active = hit-call score of the fitted dose curve at least 0.9, where 1 is the maximum; inactive = score below 0.9.
How the values were obtained:
Details in all cases: mRNA level, 48 h; actives raise or lower the signal
[1] = read-out: Transforming Growth Factor (TGFB1), TGFB1 (gene 7040); assay: LTEA_HepaRG_TGFB1: Life Technologies and Expression Analysis (LTEA) Assay for Transforming Growth Factor (TGFB1) Transporter using HepaRG (AID 2283533)
Outline: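 Differentiated HepaRG cells exposed 48 hr in serum-free induction medium to eight half-log concentrations up to 100 uM (0.5% DMSO), duplicate; TGFB1 mRNA by TaqMan qRT-PCR normalised to ACTB, GAPDH, POLR2A; bidirectional fit against DMSO.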

TIMP1, TIMP1 (gene 7076) = assay: LTEA_HepaRG_TIMP1: Life Technologies and Expression Analysis (LTEA) Assay for TIMP1 using HepaRG (AID 2283534);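 note: TaqMan qRT-PCR signal normalized to ACTB GAPDH and POLR2A housekeeping genes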
Outline: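 Differentiated HepaRG cells exposed 48 h in serum-free induction medium, duplicates, eight half-log concentrations from 100 uM in 0.5% DMSO. TIMP1 mRNA by qRT-PCR normalized to ACTB, GAPDH, POLR2A; bidirectional fitting against DMSO.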

[2] = read-out: Tumor necrosis factor receptor 1 (TNFRSF1A), TNFRSF1A (gene 7132); assay: LTEA_HepaRG_TNFRSF1A: Life Technologies and Expression Analysis (LTEA) Assay for Tumor necrosis factor receptor 1 (TNFRSF1A) using HepaRG (AID 2283535)
Outline: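 Differentiated HepaRG cells in serum-free induction medium, exposed 48 h in duplicate to 8 half-log concentrations up to 100 uM in 0.5% DMSO. TNFRSF1A mRNA by Fluidigm TaqMan qRT-PCR, normalized to ACTB, GAPDH, POLR2A; bidirectional fit.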

[3] = read-out: Cellular tumor antigen p53 (Homo sapiens) (UniProt P04637); assay: LTEA_HepaRG_TP53: Life Technologies and Expression Analysis (LTEA) Assay for Tumor Protein P53 (TP53) using HepaRG (AID 2283537)
Outline: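 Gain or loss of TP53 mRNA signal is scored relative to 0.5% DMSO after 48 h chemical treatment of HepaRG liver cells, tested in duplicate at eight half-log concentrations up to 100 uM.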

[4] = read-out: UDP glucuronosyltransferase (UGT1A1), UGT1A1 (gene 54658); assay: LTEA_HepaRG_UGT1A1: Life Technologies and Expression Analysis (LTEA) Assay for UDP glucuronosyltransferase (UGT1A1) using HepaRG (AID 2283538)
Outline: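 HepaRG cells, 0.5% DMSO vehicle, 48 h exposure in serum-free induction medium to 8-point half-log series topping at 100 uM, in duplicate. UGT1A1 mRNA by Fluidigm qRT-PCR, normalized to ACTB/GAPDH/POLR2A; bidirectional fit versus DMSO.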

[5] = read-out: UDP glucuronosyltransferase (UGT1A6), UGT1A6 (gene 54578); assay: LTEA_HepaRG_UGT1A6: Life Technologies and Expression Analysis (LTEA) Assay for UDP glucuronosyltransferase (UGT1A6) using HepaRG (AID 2283539)
Outline: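 Differentiated HepaRG cells, ~100,000/well, were exposed for 48 h in serum-free induction medium with 0.5% DMSO to 8-point half-log series topping at 100 uM, in duplicate. mRNA measured by Fluidigm TaqMan qRT-PCR, normalized to ACTB, GAPDH and POLR2A.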

[6] = read-out: X-box binding protein 1 (XBP1), XBP1 (gene 7494); assay: LTEA_HepaRG_XBP1: Life Technologies and Expression Analysis (LTEA) Assay for X-box binding protein 1 (XBP1) using HepaRG (AID 2283540)
Outline: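 Differentiated human HepaRG cells in serum-free induction medium exposed 48 h in duplicate to eight half-log concentrations up to 100 uM in 0.5% DMSO. XBP1 mRNA measured by Fluidigm TaqMan qRT-PCR, normalized to ACTB, GAPDH, POLR2A; bidirectional fitting against DMSO.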

[7] = read-out: Thyroid Hormone Responsive (THRSP), THRSP (gene 7069); assay: LTEA_HepaRG_THRSP: Life Technologies and Expression Analysis (LTEA) Assay for Thyroid Hormone Responsive (THRSP) using HepaRG (AID 2283536)
Outline: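 Differentiated human HepaRG cells were exposed in duplicate for 48 h in serum-free induction medium to eight concentrations (top 100 uM, half-log steps, 0.5% DMSO). Expression was quantified by TaqMan qRT-PCR, normalized to ACTB, GAPDH and POLR2A, with bidirectional fitting against DMSO.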

[8] = read-out: Transforming Growth Factor (TGFA), TGFA (gene 7039); assay: LTEA_HepaRG_TGFA: Life Technologies and Expression Analysis (LTEA) Assay for Transforming Growth Factor (TGFA) using HepaRG (AID 2283532)
Outline: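 Differentiated human HepaRG cells, plated 48 h then switched to serum-free induction medium, were exposed in duplicate for 48 h to 8-point half-log series from 100 uM in 0.5% DMSO. TGFA mRNA measured by qRT-PCR, normalized to ACTB/GAPDH/POLR2A, bidirectional fit versus DMSO.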

Measured: AC50

Sequence of Cellular tumor antigen p53 (Homo sapiens) (P04637 whole entry, looked up): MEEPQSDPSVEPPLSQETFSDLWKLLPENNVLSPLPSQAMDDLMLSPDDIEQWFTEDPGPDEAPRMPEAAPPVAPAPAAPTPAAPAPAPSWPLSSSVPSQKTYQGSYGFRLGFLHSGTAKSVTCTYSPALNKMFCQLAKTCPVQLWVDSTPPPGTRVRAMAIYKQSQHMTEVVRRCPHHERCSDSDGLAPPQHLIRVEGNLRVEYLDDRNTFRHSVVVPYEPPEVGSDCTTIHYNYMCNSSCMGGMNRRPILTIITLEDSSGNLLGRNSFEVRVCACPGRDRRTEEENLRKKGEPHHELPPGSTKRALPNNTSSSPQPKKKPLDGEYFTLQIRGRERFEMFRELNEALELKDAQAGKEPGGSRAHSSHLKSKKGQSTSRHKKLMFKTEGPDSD

CC[C@H](C)C(=O)O[C@H]1C[C@@H](C)C=C2C=C[C@H](C)[C@H](CC[C@@H]3C[C@@H](O)CC(=O)O3)[C@H]21
inactive: [1] | TIMP1, TIMP1 (gene 7076) | [2] | [3] | [5] | [6]
active: [4] 0.0554 µM

CC(C)CCO
inactive: [1] | TIMP1, TIMP1 (gene 7076) | [2] | [7] | [3] | [4] | [5] | [6]

CCC(C)(C)C(=O)O[C@H]1C[C@@H](C)C=C2C=C[C@H](C)[C@H](CC[C@@H]3C[C@@H](O)CC(=O)O3)[C@H]21
inactive: [8] | [1] | TIMP1, TIMP1 (gene 7076) | [2] | [3] | [4] | [5] | [6]
active: [7] 25.4 µM

O=C(NS(=O)(=O)/C=C/c1ccccc1)c1ccc(F)cc1Cl
inactive: [8] | [1] | TIMP1, TIMP1 (gene 7076) | [2] | [3] | [5]
active: [7] 0.502 µM | [4] 17.1 µM | [6] 26.3 µM

CCNc1ccccc1
inactive: [1] | TIMP1, TIMP1 (gene 7076) | [2] | [7] | [3] | [4] | [5] | [6]

O=C(O)c1cccc(N(Cc2cccnc2)c2ccc(OC(F)F)c(OC(F)F)c2)c1
inactive: [1] | TIMP1, TIMP1 (gene 7076) | [7] | [3] | [5] | [6]
active: [4] 25 µM

CCOCCOCCOCCO
inactive: [8] | [1] | TIMP1, TIMP1 (gene 7076) | [2] | [7] | [3] | [4] | [5] | [6]

O=c1n(CC2CO2)c(=O)n(CC2CO2)c(=O)n1CC1CO1 (stereo not drawn)
active: [3] 90.1 µM
inactive: [1] | TIMP1, TIMP1 (gene 7076) | [2] | [7] | [4] | [5] | [6]

Cn1c(=O)cc(Oc2ccc(F)cc2F)c2cnc(NCC(C)(C)O)nc21
inactive: [1] | TIMP1, TIMP1 (gene 7076) | [2] | [7] | [3] | [4] | [5] | [6]

Nc1cccc(N)c1
inactive: [8] | [1] | TIMP1, TIMP1 (gene 7076) | [2] | [7] | [3] | [4] | [5] | [6]

COc1cccc(-c2ccc(/C=C\CN3CCCCCC3)cc2Cl)c1
active: [1] 87.3 µM | [4] 83.4 µM | [5] 80.4 µM
inactive: TIMP1, TIMP1 (gene 7076) | [2] | [7] | [3] | [6]

CC(C)CCCCCCCOC(=O)CCCCC(=O)OCCCCCCCC(C)C
inactive: [1] | TIMP1, TIMP1 (gene 7076) | [2] | [7] | [3] | [4] | [5] | [6]

CCOCCO
inactive: [1] | TIMP1, TIMP1 (gene 7076) | [2] | [7] | [3] | [4] | [5] | [6]

CC(=O)c1ccc2c(c1)[C@H](NC(=O)c1ccc(F)cc1)[C@@H](O)C(C)(C)O2
inactive: [8] | [1] | TIMP1, TIMP1 (gene 7076) | [2] | [7] | [3] | [5] | [6]
active: [4] 22.6 µM

O=C1CCCCCN1
inactive: [1] | TIMP1, TIMP1 (gene 7076) | [2] | [7] | [3] | [4] | [5] | [6]

O=C1OC(=O)C2C3C=CC(C3)C12 (stereo not drawn)
inactive: [8] | [1] | TIMP1, TIMP1 (gene 7076) | [2] | [7] | [3] | [4] | [5] | [6]

COC(=O)CC(=O)OC
inactive: [8] | [1] | TIMP1, TIMP1 (gene 7076) | [2] | [7] | [3] | [4] | [5] | [6]

CC(C)=CCC/C(C)=C/CO
inactive: [1] | TIMP1, TIMP1 (gene 7076) | [2] | [7] | [3] | [4] | [5] | [6]

CC(C)=CCCC(C)CCO (stereo not drawn)
inactive: [8] | [1] | TIMP1, TIMP1 (gene 7076) | [2] | [7] | [3] | [4] | [5] | [6]

O=C(O)c1cc(N=Nc2ccc(S(=O)(=O)Nc3ccccn3)cc2)ccc1O
inactive: [1] | [2] | [7] | [3] | [4] | [5] | [6]

COC(=O)c1ccccc1O
inactive: [8] | [1] | TIMP1, TIMP1 (gene 7076) | [2] | [7] | [3] | [4] | [5] | [6]

COc1ccc(/C=C/S(=O)(=O)NC(=O)c2ccc(C)cc2Cl)cc1
inactive: [1] | TIMP1, TIMP1 (gene 7076) | [2] | [7] | [3] | [4] | [5] | [6]

COCCOCCOCCOC
inactive: [1] | TIMP1, TIMP1 (gene 7076) | [2] | [7] | [3] | [4] | [5] | [6]

CCCCCCCCCCCCCCCO
inactive: [1] | TIMP1, TIMP1 (gene 7076) | [2] | [7] | [3] | [4] | [5] | [6]

— PubChem BioAssay (EPA / NIEHS)
